Source: PubChem BioAssay AID1259415 (National Center for Advancing Translational Sciences (NCATS), 2018)
Screen size: about 410,000 compounds; about 18,000 (4.4%) were called active. Inconclusive results (about 7%) are left out. Shown is part of a subset that was picked to be rich in actives. A number with no mark means an inactive call. Rule as the data show it: active = activity change below about -60%; inconclusive = no clear call, values can overlap the other calls; inactive = above about -39%.

assay: qHTS Assay for inhibitors of the human cytomegalovirus (HCMV); details: HFF cells, HCMV-luciferase reporter, 72 h; at 57.5 µM; stronger effect = lower value
Text: NCGC Assay Overview: Infection with human cytomegalovirus (HCMV) continues to pose significant threats for pregnant women and immunocompromised hosts. HCMV causes serious morbidity and mortality in transplant recipients, and congenital HCMV is the leading infectious cause of mental retardation and deafness in children. In the 1990s, the annual costs associated with the disease burden of congenital CMV were estimated at around $2 billion. A HCMV vaccine is not available yet and HCMV therapies result in intolerable side effects and emergence of drug resistant viruses. […] Towards this goal we have developed and characterized a luciferase HCMV reporter that was initially used in 96 well plates and then optimized to 1536-well plates for utilization in screening of the MLSMR collection, the NGCG diversity collection and the NCGC Pharmaceutical Collection of approved and investigational drugs.
NCGC Assay Protocol Summary:
This is a cell-based assay for HCMV inhibition in HFFs cells. The screening used 2 compound doses and the HCMV-luciferase at MOI of 1 PFU/cell. Cells were treated and infected with HCMV. At 72 h post infection cell lysates were collected and luciferase activity was determined using the Glomax-Multi + Detection System (Promega, Madison, WI). Data were normalized to the controls for basal activity (buffer only) and known HCMV inhibitors Salinmoycin.
1536-well assay protocol for the assay:
(1) Add 3 ul CMV/HFF cell culture. 1000 cells/well in DMEM nirmal media.
(2) Incubate 16 hr at 37C.
(3) Add 23 nl control compound, 10uM of Salinomycin.
(4) Add 23 nl compounds in DMSO solution.
(5) Add 3 ul CMV suspension. Final 1 puf/ul, Virus stock 2000pfu/ul
(6) Incubate 72 hrs at 37C.
(7) Add 4 ul OneGlo Luc Reagent.
(8) Incubate 5 min at room temperature.
% is scaled to controls: 0 for no effect and ±100 for the full control effect.

Row | Compound | activity change, negative = inhibition
1 | CCN1CCN(C(=O)CN(C)S(=O)(=O)c2ccc3ccccc3c2)CC1 | -9.61%
2 | Cc1ccc(NC(=O)C(Cc2ccccc2)NS(=O)(=O)c2ccc3c(c2)oc(=O)n3C)cc1C (stereo not given) | 1.25%
3 | COc1cccc(CNS(=O)(=O)c2ccc3c(c2)N(C(C)=O)CCS3)c1 | -73.4% (active)
4 | CCCOc1ccc(C2c3c(-c4ccccc4O)n[nH]c3C(=O)N2Cc2cccnc2)cc1 (stereo not given) | 8.52%
5 | Cc1ccc(NC(=O)C2CCC(C(C)(C)C)CC2)cc1S(=O)(=O)N1CCOCC1 (stereo not given) | -25.3%
6 | CCc1ccc2ncc3c(-c4ccc(C)cc4)nn(CC(=O)NCc4ccccc4)c3c2c1 | -6.71%
7 | CCN(Cc1ccncc1)C(=S)Nc1ccccc1C | 2.81%
8 | Cc1cccc(NC(=O)c2ccc3nc(C(C)C)oc3c2)c1C | -5.74%
9 | Oc1c(CN2CCN(c3ccc(F)cc3)CC2)cc(Cl)c2cccnc12 | -102% (active)
10 | Cc1ccc(N(CC(=O)NC2CCCCC2)C(=O)CCCC(=O)Nc2ccccn2)c(C)c1 | 0.377%
11 | COc1ccc2[nH]c3c(c2c1)CCN1C(=O)C(CC(=O)NCc2cccc(C(F)(F)F)c2)C[C@H](C(=O)N2CCOCC2)[C@@]31C (stereo not given in full) | -2.74%
12 | COc1ccccc1C1C(C(=O)N2CCCCC2)=C(C)Nc2nc3ccccc3n21 (stereo not given) | 1.21%
13 | CCc1cccc(NC(=O)COC(=O)C2CCN(c3ccc(C(F)(F)F)cn3)CC2)c1 | -14.3%
14 | C[C@H]1Cn2cnc(C(=O)N[C@@H](Cc3c[nH]c4ccccc34)C(=O)OC(C)(C)C)c2C(=O)N1 | 16%
15 | OCCN1CCN(c2ncnc3c2ncn3[C@H]2CN(Cc3ccco3)C[C@@H](CO)O2)CC1 | -21.8%
16 | Cc1ccc(C)c(N2CCN(C(=O)C3CCC(CNS(=O)(=O)c4cccs4)CC3)CC2)c1 (stereo not given) | -30%
17 | CCOc1ccccc1N(CC(=O)NC1CCCCC1)C(=O)CCCC(=O)Nc1ccccn1 | -7.08%
18 | CCOC(=O)CSc1ccccn1 | -102% (active)
19 | COc1ccc(CCNCc2c(C(=O)O)c(C)n(Cc3cccc(C)c3)c2C)cc1OC | -1.54%
20 | CCCCCc1c(Cc2ccccc2)ncn1CCc1ccccc1OC | -93.7% (active)
21 | c1ccc(Cn2nnc3c(NCC4CC4)ncnc32)cc1 | 30.2%
22 | CC(C)(CSc1nncn1/N=C/c1ccco1)NS(=O)(=O)c1ccc(Cl)cc1 | -28.3%
23 | Cn1c(=O)sc2cc(NS(=O)(=O)c3ccc(C(C)(C)C)cc3)ccc21 | -1.79%
24 | COc1ccc2c(c1)c(C(=O)N/N=C/c1cccs1)c(C)n2C | -14.7%
25 | CC(C)c1nnc(NC(=O)C2CCCN2S(=O)(=O)c2ccc(Cl)cc2)s1 (stereo not given) | 2.67%
26 | Cn1c(=O)cc(OCC(=O)N2CCN(c3ccccc3)CC2)c2ccccc21 | 0.385%
27 | CC1CCCN(c2csc3ccc(F)cc3c2=O)C1 (stereo not given) | 20.9%
28 | COC1=CCC2([N+](=O)[O-])CN(CC(=O)O)CC1([N+](=O)[O-])C2 (stereo not given) | -16.1%

Row | Compound | activity change, negative = inhibition
29 | CCn1cc(C(=O)N2CC=C(c3ccccc3)CC2)c(=O)c2ccc(C)nc21 | -108% (active)
30 | CN(CC(=O)Nc1ccccc1C(F)(F)F)C(=O)Cc1ccccc1F | -12.2%
31 | CCOC(=O)c1ccc(NC(=O)CC2C(=O)N(c3ccccc3)C(=O)N2Cc2cccs2)cc1 (stereo not given) | 16.8%
32 | Cc1ccc(-c2csc(NC3OC(=O)c4ccccc43)n2)cc1 (stereo not given) | 0% (active)
33 | Nc1nc(Nc2ccccc2F)nc(NC2CCCCC2)c1[N+](=O)[O-] | -66% (active)
34 | Cc1ccccc1CSCCNC(=O)C1CCN(S(=O)(=O)Cc2ccccc2)CC1 | -4.14%
35 | COc1cccc(C(=O)NC2(C(F)(F)F)C(=O)Nc3c2c(=O)[nH]c(=O)n3-c2ccc(C)cc2)c1 (stereo not given) | 23.5%
36 | O=C(CN1CCN(Cc2ccc(Cl)cc2)C1=O)NCc1ccc(F)cc1 | -24.9%
37 | Cc1cc(-c2ccccc2)n2nc(-c3ccccc3)cc2n1 | -2.35%
38 | C=CCNCCCCOc1ccccc1 | 16.3%
39 | COc1ccc(-c2nc3c4ccccc4n(CC(=O)Nc4ccc(C(C)=O)cc4)c(=O)n3n2)cc1 | 29.2%
40 | O=C(Nc1ccc(F)cc1F)c1ccc2c(=O)n3c(nc2c1)CCCCC3 | 61.7%
41 | CC(C)c1ccc(OCC(=O)N(Cc2ccc(N(C)C)cc2)C2CCS(=O)(=O)C2)cc1 (stereo not given) | 7.29%
42 | C=CCOc1cccc(CNCc2cccnc2)c1 | 21.4%
43 | CCN(CC)C(=O)C1=C(C)N(Cc2ccc(C(C)(C)C)cc2)C(=O)C(CC(=O)NCc2cccc3ccccc23)C1 (stereo not given) | 16.5%
44 | CSc1nc(-c2ccccc2)nc(C(Cl)Cl)n1 | -99.4% (active)
45 | Cc1ccccc1NC(=O)Cn1c(=O)n(CC2CCC(C(=O)NCCc3ccccc3)CC2)c(=O)c2ccccc21 (stereo not given) | 16.2%
46 | O=C(/C=C/c1cccs1)c1cc(Cl)ccc1OC(=O)N1CCOCC1 | -92.8% (active)
47 | CN1CCC(N(C)C(=O)c2ccc(Cl)c(S(=O)(=O)Nc3ccc(Cl)cc3)c2)CC1 | -3.23%
48 | CCc1nc2ccc(C(=O)N3CCN(c4cc(Cl)ccc4C)CC3)cc2nc1CC | 33.5%
49 | CCCc1nn2c(=O)cc(COC(=O)c3ccc(NC(=O)C(C)Oc4ccccc4)cc3)nc2s1 (stereo not given) | -18.3%
50 | CC1=C(c2ccc(C)cc2)S(=O)(=O)NC1=NCCCN1CCN(c2cc(C)ccc2C)CC1 | -96.1% (active)
51 | Cc1cc2c(cc1C)N1C(=O)c3cc4ccccc4cc3NC(=O)C1C(=O)N2 (stereo not given) | -73.2% (active)
52 | Cc1cc(C)c(OCCN2CC(C)OC(C)C2)c(Br)c1 (stereo not given) | -20%
53 | Cn1c(CCC(=O)OCC(=O)NCc2ccccc2Cl)nc(=O)c2ccccc21 | 14.9%
54 | O=C(NC1CCCC1)c1csc(C(O)c2cccc(Cl)c2)n1 (stereo not given) | -12.9%
55 | CCC(=O)N1c2ccccc2CC1C(=O)N1CCN(c2ccccc2F)CC1 (stereo not given) | 3.71%
